About 79,000 compounds went through this panel and 15% of them were active in at least one assay; those are over-represented in the sample as a whole. Active and inactive are the calls of the source. Cut-off read from the data, not from the text of the source: active = growth inhibition above about 70%; inactive = the rest.
Key:
[1] = NCI Yeast Anticancer Drug Screen. Data for the rad52 strain (AID 147);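 note: 0% = growth of vehicle-treated control cultures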; details: S. cerevisiae rad52 mutant growth inhibition, hits give high values
How it was run: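 Read-out: growth inhibition versus vehicle-treated controls. Cells were a DNA repair-deficient yeast strain treated with compounds.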

[2] = NCI Yeast Anticancer Drug Screen. Data for the wt1 strain (AID 149);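 note: 0% = growth of vehicle-treated wt1 cultures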; details: S. cerevisiae wt1 strain (SPY 50644) growth inhibition, hits give high values
How it was run: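 Using yeast strain wt1, compound-induced growth inhibition was determined against vehicle-treated cultures.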

[3] = NCI Yeast Anticancer Drug Screen. Data for the rad50EPP+ strain (AID 151);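 note: 0% = growth of vehicle-treated control cultures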; details: S. cerevisiae rad50 mutant strain, hits give high values
How it was run: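 Growth inhibition read against vehicle controls in rad50EPP+ yeast, a strain altered in DNA damage repair, after compound exposure.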

[4] = NCI Yeast Anticancer Drug Screen. Data for the rad50 strain (AID 155);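 note: 0% = growth of vehicle-only cultures of the same strain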; details: S. cerevisiae rad50 strain growth inhibition, hits give high values
How it was run: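 Relative growth inhibition (compound vs vehicle) was measured in yeast with a defined repair-gene alteration.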

[5] = NCI Yeast Anticancer Drug Screen. Data for the mec2-1 strain (AID 157); details: S. cerevisiae mec2-1 strain, hits give high values
How it was run: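 Yeast mec2-1 mutant treated with compound. Readout: growth inhibition vs vehicle controls.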

[6] = NCI Yeast Anticancer Drug Screen. Data for the rad14 strain (AID 159);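 note: 0% = growth of vehicle-treated control cultures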; details: S. cerevisiae rad14 strain growth inhibition, hits give high values
How it was run: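 Screen for anticancer potential: a yeast strain altered in DNA damage repair is grown with compound, and reduced growth is quantified against vehicle controls.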

[7] = NCI Yeast Anticancer Drug Screen. Data for the sgs1 mgt1 strain (AID 161);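 note: 0% = growth of cultures given vehicle only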; details: S. cerevisiae sgs1 mgt1 strain, hits give high values
How it was run: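 Inhibition of yeast growth, normalised to vehicle-treated controls, is reported for a strain bearing genetic alterations in DNA damage repair.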

[8] = NCI Yeast Anticancer Drug Screen. Data for the CLN2oe strain (AID 163);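 note: 0% = growth of vehicle-only control cultures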; details: S. cerevisiae CLN2oe strain, hits give high values
How it was run: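 Read-out: yeast growth inhibition, expressed relative to vehicle-only controls. The strain bears an engineered cell-cycle alteration.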

[9] = NCI Yeast Anticancer Drug Screen. Data for the cln2 rad14 strain (AID 165);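 note: 0% = growth equal to vehicle treated cultures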; details: S. cerevisiae cln2 rad14 strain, hits give high values
How it was run: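 cln2 rad14 yeast strain; compound exposure; growth inhibition read vs vehicle controls.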

[10] = NCI Yeast Anticancer Drug Screen. Data for the bub3 strain (AID 167); details: S. cerevisiae bub3 mutant strain, hits give high values
How it was run: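 Screening used yeast with an engineered genetic alteration affecting cell cycle control. Compound-exposed cultures were compared with vehicle cultures, and reduced growth was taken as inhibition.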

[11] = NCI Yeast Anticancer Drug Screen. Data for the wt2 strain (AID 169);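 note: 0% = growth of vehicle-treated yeast cultures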; details: S. cerevisiae wt2 strain growth inhibition, hits give high values
How it was run: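 Read-out: growth inhibition versus vehicle-treated control cultures after compound exposure of the yeast strain.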

[12] = NCI Yeast Anticancer Drug Screen. Data for the mlh1 strain (AID 171);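 note: 0% = growth of vehicle-treated control cultures of the same strain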; details: S. cerevisiae mlh1 strain growth inhibition, hits give high values
How it was run: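 Read-out: growth inhibition versus vehicle controls. Strain: engineered yeast with a defined DNA repair or cell cycle defect, compound-treated.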

[13] = NCI Yeast Anticancer Drug Screen. Data for the sgs1 strain (AID 173);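 note: 0% = growth of vehicle-only control cultures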; details: S. cerevisiae sgs1 mutant, hits give high values
How it was run: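 Read-out: yeast growth inhibition relative to vehicle controls, following compound exposure of a strain with a defined DNA repair/cell cycle alteration.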

[14] = NCI Yeast Anticancer Drug Screen. Data for the mlh1 rad18 strain (AID 175); details: S. cerevisiae mlh1 rad18 strain growth inhibition, hits give high values
How it was run: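 Yeast w/ defined DNA-repair lesions; compound exposure; growth vs vehicle controls → % inhibition.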

[15] = NCI Yeast Anticancer Drug Screen. Data for the rad18 strain (AID 177); details: S. cerevisiae rad18 mutant growth inhibition, hits give high values
How it was run: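 Readout: growth inhibition vs vehicle controls. Cells: genetically altered yeast strain, DNA repair defect.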

[16] = NCI Yeast Anticancer Drug Screen. Data for the mgt1 strain (AID 153); details: S. cerevisiae mgt1 mutant growth inhibition, hits give high values
How it was run: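 mgt1 yeast grown with test compound; read-out is growth inhibition versus vehicle-treated cultures.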

[17] = at 5.0 µM (retest, dose inferred, filed as 0.5)
[18] = at 50.0 µM (retest, dose inferred, filed as 5.0)

Measured: growth inhibition

CC1CN1C1=C(Cl)C(=O)C(N2CC2C)=C(Cl)C1=O (stereo unspecified)
inactive: [1]; at 1.2 µM 22% | [1]; at 3.7 µM 40% | [1]; at 11.0 µM 64% | [2]; at 1.2 µM 0% | [2]; at 3.7 µM -4% | [2]; at 11.0 µM 12% | [3]; at 1.2 µM 8% | [3]; at 3.7 µM 21% | [3]; at 11.0 µM 47% | [4]; at 1.2 µM 16% | [4]; at 3.7 µM 27% | [4]; [17] 19% | [4]; at 50.0 µM 46% | [5]; at 1.2 µM 2% | [5]; at 3.7 µM 1% | [5]; [17] 15% | [5]; at 11.0 µM 6% | [5]; at 50.0 µM 18.8% | [6]; at 1.2 µM 22% | [6]; at 3.7 µM 37% | [6]; at 11.0 µM 50% | [7]; [17] 39% | [7]; at 50.0 µM 69.3% | [8]; at 1.2 µM 0% | [8]; at 3.7 µM -8% | [8]; at 11.0 µM -7% | [8]; at 33.0 µM 27% | [8]; at 100.0 µM 54% | [9]; [17] -3% | [9]; at 50.0 µM 10.3% | [10]; at 1.2 µM 18% | [10]; at 3.7 µM 15% | [10]; [17] 23% | [10]; at 11.0 µM 29% | [10]; at 50.0 µM 45.4% | [11]; at 1.2 µM -6% | [11]; at 3.7 µM 3% | [11]; at 11.0 µM 43% | [12]; at 1.2 µM -1% | [12]; at 3.7 µM -1% | [12]; at 11.0 µM 24% | [12]; at 33.0 µM 64% | [13]; at 1.2 µM 22% | [13]; at 3.7 µM 37% | [14]; [17] 59% | [14]; at 50.0 µM 69.1%
active: [1]; at 33.0 µM 97% | [1]; at 100.0 µM 97% | [2]; at 33.0 µM 81% | [2]; at 100.0 µM 97% | [3]; at 33.0 µM 94% | [3]; at 100.0 µM 97% | [4]; at 11.0 µM 79% | [4]; at 33.0 µM 97% | [4]; [18] 95% | [4]; at 100.0 µM 98% | [5]; at 33.0 µM 92% | [5]; [18] 93% | [5]; at 100.0 µM 98% | [6]; at 33.0 µM 97% | [6]; at 100.0 µM 98% | [7]; [18] 96% | [9]; [18] 82% | [10]; at 33.0 µM 86% | [10]; [18] 93% | [10]; at 100.0 µM 95% | [11]; at 33.0 µM 96% | [11]; at 100.0 µM 98% | [12]; at 100.0 µM 97% | [13]; at 11.0 µM 78% | [13]; at 33.0 µM 97% | [13]; at 100.0 µM 97% | [14]; [18] 97% | [15]; at 1.2 µM 92% | [15]; at 3.7 µM 96% | [15]; at 11.0 µM 96% | [15]; at 33.0 µM 97% | [15]; at 100.0 µM 97%

O=[N+]([O-])c1ccc(N2CCC(CCCC3CCN(c4ccc([N+](=O)[O-])cc4[N+](=O)[O-])CC3)CC2)c([N+](=O)[O-])c1
active: [16]; at 100.0 µM 77% | [4]; [17] 98% | [4]; [18] 99% | [4]; at 50.0 µM 75% | [5]; [17] 99% | [5]; [18] 99% | [7]; at 50.0 µM 87.5% | [10]; at 50.0 µM 84.3% | [14]; [17] 99% | [14]; [18] 99%
inactive: [1]; at 1.2 µM -24% | [1]; at 3.7 µM -17% | [1]; at 11.0 µM -7% | [1]; at 33.0 µM 0% | [1]; at 100.0 µM 20% | [2]; at 1.2 µM -6% | [2]; at 3.7 µM -1% | [2]; at 11.0 µM 5% | [2]; at 33.0 µM 11% | [2]; at 100.0 µM 11% | [3]; at 1.2 µM -6% | [3]; at 3.7 µM -14% | [3]; at 11.0 µM -17% | [3]; at 33.0 µM -4% | [3]; at 100.0 µM 18% | [16]; at 1.2 µM -18% | [16]; at 3.7 µM -4% | [16]; at 11.0 µM 0% | [16]; at 33.0 µM 10% | [4]; at 1.2 µM 7% | [4]; at 3.7 µM 1% | [4]; at 11.0 µM 4% | [4]; at 33.0 µM 12% | [4]; at 100.0 µM 31% | [5]; at 1.2 µM -35% | [5]; at 3.7 µM -27% | [5]; at 11.0 µM -22% | [5]; at 33.0 µM -20% | [5]; at 50.0 µM 48.5% | [5]; at 100.0 µM -8% | [7]; [17] -41% | [7]; [18] 51% | [9]; [17] 10% | [9]; [18] 50% | [9]; at 50.0 µM 46.2% | [10]; at 1.2 µM -17% | [10]; at 3.7 µM -24% | [10]; [17] 6% | [10]; at 11.0 µM -32% | [10]; at 33.0 µM -6% | [10]; [18] 47% | [10]; at 100.0 µM -4% | [11]; at 1.2 µM -15% | [11]; at 3.7 µM -21% | [11]; at 11.0 µM -9% | [11]; at 33.0 µM 8% | [11]; at 100.0 µM 39% | [12]; at 1.2 µM -19% | [12]; at 3.7 µM -25% | [12]; at 11.0 µM -21% | [12]; at 33.0 µM -24% | [12]; at 100.0 µM 32% | [13]; at 1.2 µM -24% | [13]; at 3.7 µM -17% | [13]; at 11.0 µM -15% | [13]; at 33.0 µM 21% | [13]; at 100.0 µM 52% | [14]; at 50.0 µM 68.3% | [15]; at 1.2 µM -24% | [15]; at 3.7 µM -25% | [15]; at 11.0 µM -14% | [15]; at 33.0 µM -5% | [15]; at 100.0 µM 4%

Oc1ccc2nc3ccccc3nc2c1
active: [2]; at 100.0 µM 72% | [3]; at 33.0 µM 77% | [3]; at 100.0 µM 96% | [16]; at 100.0 µM 80% | [4]; [18] 89% | [4]; at 50.0 µM 91.5% | [4]; at 100.0 µM 92% | [5]; at 50.0 µM 72.7%
inactive: [2]; at 1.2 µM 1% | [2]; at 3.7 µM 6% | [2]; at 11.0 µM 21% | [2]; at 33.0 µM 26% | [3]; at 1.2 µM -1% | [3]; at 3.7 µM -2% | [3]; at 11.0 µM 23% | [16]; at 1.2 µM -2% | [16]; at 3.7 µM -5% | [16]; at 11.0 µM 10% | [16]; at 33.0 µM 43% | [4]; at 1.2 µM 2% | [4]; at 3.7 µM 5% | [4]; [17] 9% | [4]; at 11.0 µM 23% | [4]; at 33.0 µM 68% | [5]; at 1.2 µM 2% | [5]; at 3.7 µM 7% | [5]; [17] 13% | [5]; at 11.0 µM 24% | [5]; at 33.0 µM 52% | [5]; [18] 58%

From PubChem BioAssay (NCI)
